According to PubChem BioAssay (EPA / NIEHS):
Records with an inconclusive call do not appear. Activity calls are given as the source filed them. How the source made its calls: active means hit-call score of the fitted dose curve at least 0.9, where 1 is the maximum; inconclusive means response in the unintended direction; inactive means score below 0.9.

The molecules below were run against human Retinoic Acid Receptor gamma (RARg), RARG (gene 5916) (UniProt P13631) (assay: ATG_RARg_TRANS: Attagene TRANS-FACTORIAL HepG2 Assay for human Retinoic Acid Receptor gamma (RARg) (AID 2283009);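 on AC50: AC50 is for reporter induction above DMSO meaning RARg activation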).
Chain of human Retinoic Acid Receptor gamma (RARg), RARG (gene 5916) (P13631 whole entry, looked up): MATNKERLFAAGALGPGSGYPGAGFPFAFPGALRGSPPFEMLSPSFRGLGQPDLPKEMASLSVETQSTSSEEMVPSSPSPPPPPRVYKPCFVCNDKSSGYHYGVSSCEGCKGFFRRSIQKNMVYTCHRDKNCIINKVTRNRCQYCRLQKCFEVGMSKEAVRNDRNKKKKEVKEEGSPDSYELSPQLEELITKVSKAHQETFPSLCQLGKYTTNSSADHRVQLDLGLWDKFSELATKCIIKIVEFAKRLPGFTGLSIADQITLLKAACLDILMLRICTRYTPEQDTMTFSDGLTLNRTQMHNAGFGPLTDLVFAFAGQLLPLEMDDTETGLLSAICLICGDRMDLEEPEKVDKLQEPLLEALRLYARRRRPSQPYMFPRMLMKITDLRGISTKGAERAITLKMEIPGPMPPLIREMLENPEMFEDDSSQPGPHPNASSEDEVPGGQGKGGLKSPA
Procedure: ATG_TRANS is a cell-based, multiplexed-readout assay that uses HepG2, a human liver cell line, with measurements taken at 24 hours after chemical dosing in a 24-well plate.ATG_RARg_TRANS is one of 30 assay component(s) measured or calculated from the ATG_TRANS assay. It is designed to make measurements of mRNA induction, a form of inducible reporter, as detected with fluorescence intensity signals by Reverse transcription polymerase chain reaction (RT-PCR) and Capillary electrophoresis technology.Data from the assay component ATG_RARg_TRANS was analyzed into 1 assay endpoint. This assay endpoint, ATG_RARg_TRANS, was analyzed in the positive analysis fitting direction relative to DMSO as the negative control and baseline of activity. Using a type of inducible reporter, measures of mRNA for gain-of-signal activity can be used to understand the reporter gene at the transcription factor-level as they relate to the gene RARG. Furthermore, this assay endpoint can be referred to as a primary readout, because this assay has produced multiple assay endpoints where this one serves a reporter gene function. To generalize the intended target to other relatable targets, this assay endpoint is annotated to the nuclear receptor intended target family, where the subfamily is non-steroidal.
Human liver HepG2 cells are transiently transfected with multiple reporter transcription units (MRTUs) in 6-well plates using FuGene 6 reagent (Roche; 3 ml FuGene/1 mg DNA). The MRTU constructs are regulated by a cis-regulating element (promoter). […] A major difference between the CIS and TRANS system is that in CIS activities of endogenous TFs are measured, whereas the TRANS assay evaluates changes in activities of exogenous, chimeric NR-Gal4 proteins. […] At the end of 24 hour incubation, total RNA was isolated using TriZol reagent (Invitrogen). The isolated RNA is then reverse-transcribed using oligo(dT) primer and Mo-MLV reverse transcriptase (Invitrogen) with DNAse I (Ambion) treatment for 30 min. The one-tenth of the produced cDNA was amplified by PCR using Taq DNA polymerase (Invitrogen) and two reporter sequence-specific primers. The PCR products were fluorescently labeled by primer extension with 6-arboxyfluorescein (6-FAM) 5'-labeled reporter sequence-specific primer (2 min at 95 C, 20 s at 68 C and 10 min at 72 C) and these products were digested with 5U of HpaI (New England Biolabs) for 2h at 37 C. […] The raw capillary electrophoresis data was processed using Attagraph software (Attagene).

| SMILES | outcome | AC50 |
| --- | --- | --- |
| CNCc1ccc(NC(=O)c2c[nH]c3c2C(=O)CCC3)cc1 | inactive | – |
| Cn1cnc([N+](=O)[O-])c1Sc1ncnc2nc[nH]c12 | – | 26.1 µM (active) |
| CCOC(=O)COc1ccc2c(c1)CC(NCC(O)c1cccc(Cl)c1)CC2 (centres undefined) | inactive | – |
| CC(C)CCCCCCCOC(=O)CCCCC(=O)OCCCCCCCC(C)C | inactive | – |
| CC(C)(O)c1coc(S(=O)(=O)NC(=O)Nc2c3c(cc4c2CCC4)CCC3)c1 | inactive | – |
| CNS(=O)(=O)c1cc(C(=O)N2CCC(CCN3C4CCC3CC(n3c(C)nc5ccccc53)C4)(c3cccc(F)c3)CC2)c(Cl)cc1F (centres undefined) | inactive | – |
| CCNc1ccccc1 | inactive | – |
| O=c1[nH]c2ccc(S(=O)CCN3CCC(Cc4ccc(F)cc4)CC3)cc2o1 (centres undefined) | inactive | – |
| Clc1nc(Cl)c(Cl)c(Cl)c1Cl | inactive | – |
| CCN(C(=O)c1cc(C)cc(OC[C@H](C)Nc2ccncc2)c1)C(C)C | inactive | – |
| CCOC(=O)c1ccc(C2CCC(NC[C@H](O)COc3ccc(O)c(NS(C)(=O)=O)c3)CC2)cc1 (some centres undefined) | inactive | – |
| CCCCCCCCO | inactive | – |
| CCc1cc(SCc2sc(-c3ccc(C(F)(F)F)cc3)nc2CN2CCN(c3ccc(OC)cc3)CC2)ccc1OCC(=O)O | inactive | – |
| COc1ccc(-n2nc(C(F)F)cc2-c2ccc(S(C)=O)cc2)cc1 (centres undefined) | inactive | – |
| CC(C)CCO | inactive | – |
| COC(=O)c1ccccc1O | inactive | – |
| CCCN(C1CCN(C(=O)C2CCNCC2)CC1)[C@@H]1CCc2ccc(OC)cc2C1 | inactive | – |
| O=C(O)CCN(C1(C(=O)NO)CCCC1)S(=O)(=O)c1ccc(Oc2ccc(F)cc2)cc1 | inactive | – |
| CC(=O)c1ccc2c(c1)[C@H](NC(=O)c1ccc(F)cc1)[C@@H](O)C(C)(C)O2 | inactive | – |
| Cc1[nH]cnc1C[C@H]1CCc2c(C)c3ccccc3n2C1=O | inactive | – |

| SMILES | outcome | AC50 |
| --- | --- | --- |
| COCCOc1cc2cc(C(=O)NC3CCN(C(C)C)CC3)n(CC(=O)Nc3ccc(Cl)cn3)c2cn1 | inactive | – |
| CC[C@H]1CC[C@H](NCc2cc3c(cc2OC)[C@H]2C[C@H]2C(=O)N3C)[C@H](c2ccccc2)N1 | inactive | – |
| C=CCCCCCCCCC(=O)O | inactive | – |
| CCC(C)(C)C(=O)O[C@H]1C[C@@H](C)C=C2C=C[C@H](C)[C@H](CC[C@@H]3C[C@@H](O)CC(=O)O3)[C@H]21 | inactive | – |
| CN(C)c1ccc(Cc2ccc(N(C)C)cc2)cc1 | inactive | – |
| CCCCC(CC)COC(=O)c1ccc(C(=O)OCC(CC)CCCC)cc1 (centres undefined) | inactive | – |
| O=C1CCCCCN1 | inactive | – |
| CC(C)CC(C)(O)C#CC(C)(O)CC(C)C (centres undefined) | inactive | – |
| O=P(OC(CCl)CCl)(OC(CCl)CCl)OC(CCl)CCl | inactive | – |
| CC(C)c1cccc(C(C)C)c1N1C(=O)c2ccc(O)cc2C1=O | inactive | – |
| O=C(O)CC(O)C(=O)O (centres undefined) | inactive | – |
| COCCOCCOCCOC | inactive | – |
| C1=CCCC=CCCC=CCC1 | – | 26.9 µM (active) |
| O=C(O)c1cccc(N(Cc2cccnc2)c2ccc(OC(F)F)c(OC(F)F)c2)c1 | inactive | – |
| O=C(OC[C@H]1O[C@@H](OC(=O)c2cc(O)c(O)c(OC(=O)c3cc(O)c(O)c(O)c3)c2)[C@H](OC(=O)c2cc(O)c(O)c(OC(=O)c3cc(O)c(O)c(O)c3)c2)[C@@H](OC(=O)c2cc(O)c(O)c(OC(=O)c3cc(O)c(O)c(O)c3)c2)[C@@H]1OC(=O)c1cc(O)c(O)c(OC(=O)c2cc(O)c(O)c(O)c2)c1)c1cc(O)c(O)c(OC(=O)c2cc(O)c(O)c(O)c2)c1 | inactive | – |
| Oc1ccc2c(c1)-c1ccccc1C2 | inactive | – |
| Cc1ccc(C)c(O)c1 | inactive | – |
| Cc1c(-c2cccnc2)c2ccccc2n1CCCCC(=O)O | inactive | – |
| Nc1cccc(N)c1 | inactive | – |
